Assay results as given in the supplement of paper PMC10849652.
The full data set covers some 8,800 targets. This sample favours those with a hit. About 0.5% of all pairs of compound and target were hits.

Assays:
Test in all cases: log2 fold change, soluble protein after heating vs DMSO (PISA); higher = thermal stabilisation; K562 lysate, 10 uM; active = over 0.2 and 3.5 SD of the protein, either way, in both replicates (recomputed)
[1] = compound: C1=CC=C(C=C1)[C@H](COC2=CC3=C(C=C2)NC(=O)N3)NC(=O)C4=CC=CN(C4=O)CC5=CC(=C(C=C5)F)F
In short: (§1)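 A 30 min treatment with 10 μM compound was applied to crude K562 extract at 1 mg/mL protein in PBS pH 7.4 with 1 mM MgCl2. Heating for 3 min spanned 48°C-58°C, after which aliquots were pooled, adjusted to 0.5% NP-40 at 4°C and spun at 21,000xg for 90 min. TMTpro 16plex LC-MS/MS of the supernatant, with channel sums equalised, gave values recorded as log-two fold change in thermal stability against solvent controls, from duplicates.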

[2] = compound: CC1=C(SC2=C1C(=N[C@H](C3=NN=C(N32)C)CC(=O)N)C4=CC=C(C=C4)Cl)C
In short: as §1

[3] = compound: CC1=C2C(=CC=C1)N=C(N(C2=O)C3=CC=CC=C3C)CN4C=NC5=C(N=CN=C54)N
In short: as §1

[4] = compound: Cc1sc2c(c1C)C(c1ccc(Cl)cc1)=N[C@@H](CC(=O)OC(C)(C)C)c1nnc(C)n1-2
In short: as §1

[5] = compound: c1ccc([C@@H]2C[C@H]2NC2CCNCC2)cc1
In short: as §1

Measured: log2 fold change

ARHGEF1 (UniProt M0QZR4)
inactive: [1] -0.046 | [2] 0.006 | [3] -0.017 | [4] -0.017 | [5] 0.004

ABCD3 (UniProt P28288)
Sequence of UniProt P28288 (P28288 whole entry, looked up): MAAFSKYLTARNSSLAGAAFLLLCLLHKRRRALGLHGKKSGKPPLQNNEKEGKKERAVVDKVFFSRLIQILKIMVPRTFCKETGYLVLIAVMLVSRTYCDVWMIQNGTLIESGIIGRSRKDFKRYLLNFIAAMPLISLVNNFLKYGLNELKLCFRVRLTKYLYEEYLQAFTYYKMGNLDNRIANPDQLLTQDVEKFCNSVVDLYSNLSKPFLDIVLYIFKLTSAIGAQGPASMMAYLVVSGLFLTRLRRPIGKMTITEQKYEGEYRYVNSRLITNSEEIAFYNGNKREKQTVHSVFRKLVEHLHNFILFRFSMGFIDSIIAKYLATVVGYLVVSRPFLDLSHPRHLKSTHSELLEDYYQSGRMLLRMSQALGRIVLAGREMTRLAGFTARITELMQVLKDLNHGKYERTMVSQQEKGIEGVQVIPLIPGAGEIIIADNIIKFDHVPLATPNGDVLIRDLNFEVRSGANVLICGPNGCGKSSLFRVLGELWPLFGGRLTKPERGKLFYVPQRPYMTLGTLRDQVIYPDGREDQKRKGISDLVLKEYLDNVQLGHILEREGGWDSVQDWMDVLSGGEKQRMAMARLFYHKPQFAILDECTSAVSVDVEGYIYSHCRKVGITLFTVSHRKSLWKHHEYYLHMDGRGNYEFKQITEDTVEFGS
inactive: [1] 0.178 | [2] -0.094 | [3] 0.016 | [4] 0.013 | [5] 0.01

AP3D1 isoform 5 (UniProt O14617)
Sequence of UniProt O14617 (O14617 whole entry, looked up): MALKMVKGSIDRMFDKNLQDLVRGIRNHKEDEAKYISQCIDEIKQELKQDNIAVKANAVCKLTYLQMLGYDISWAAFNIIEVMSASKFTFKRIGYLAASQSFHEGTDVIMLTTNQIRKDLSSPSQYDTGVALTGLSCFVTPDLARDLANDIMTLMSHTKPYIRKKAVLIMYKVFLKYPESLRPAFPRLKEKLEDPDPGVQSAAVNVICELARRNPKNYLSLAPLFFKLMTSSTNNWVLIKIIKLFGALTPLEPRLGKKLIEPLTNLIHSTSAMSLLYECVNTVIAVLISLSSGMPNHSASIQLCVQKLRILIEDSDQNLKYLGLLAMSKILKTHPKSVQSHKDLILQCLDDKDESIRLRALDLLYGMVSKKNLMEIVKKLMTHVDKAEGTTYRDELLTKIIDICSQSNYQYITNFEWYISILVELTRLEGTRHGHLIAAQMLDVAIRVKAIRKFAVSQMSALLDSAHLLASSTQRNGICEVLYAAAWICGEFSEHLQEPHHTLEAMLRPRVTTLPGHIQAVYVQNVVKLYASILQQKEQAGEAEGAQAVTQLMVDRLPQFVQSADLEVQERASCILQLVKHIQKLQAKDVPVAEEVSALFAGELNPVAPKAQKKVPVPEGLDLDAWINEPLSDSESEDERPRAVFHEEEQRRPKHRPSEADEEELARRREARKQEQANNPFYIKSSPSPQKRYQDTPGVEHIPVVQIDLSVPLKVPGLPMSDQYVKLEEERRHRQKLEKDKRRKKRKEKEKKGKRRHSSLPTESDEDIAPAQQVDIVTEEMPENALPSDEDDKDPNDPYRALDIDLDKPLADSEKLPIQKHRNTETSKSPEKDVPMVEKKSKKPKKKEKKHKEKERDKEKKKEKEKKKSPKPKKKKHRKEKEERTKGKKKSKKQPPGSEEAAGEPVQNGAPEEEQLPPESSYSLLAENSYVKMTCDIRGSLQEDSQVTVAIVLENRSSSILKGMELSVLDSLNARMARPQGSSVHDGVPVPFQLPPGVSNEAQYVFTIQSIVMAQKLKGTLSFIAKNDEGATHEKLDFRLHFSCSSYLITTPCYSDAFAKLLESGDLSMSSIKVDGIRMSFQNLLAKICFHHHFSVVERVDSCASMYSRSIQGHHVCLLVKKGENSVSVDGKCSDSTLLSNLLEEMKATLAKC
inactive: [1] 0.042 | [2] -0.027 | [3] 0.003 | [4] 0.025 | [5] -0.028

AKT1 (UniProt P31749)
inactive: [1] 0.011 | [2] -0.028 | [3] -0.028 | [4] -0.009 | [5] 0.013

ALDH2 (UniProt P05091)
inactive: [1] 0.029 | [2] -0.028 | [3] -0.022 | [4] -0.018 | [5] 0.01

ABHD13 (UniProt Q7L211)
Sequence of UniProt Q7L211 (Q7L211 whole entry, looked up): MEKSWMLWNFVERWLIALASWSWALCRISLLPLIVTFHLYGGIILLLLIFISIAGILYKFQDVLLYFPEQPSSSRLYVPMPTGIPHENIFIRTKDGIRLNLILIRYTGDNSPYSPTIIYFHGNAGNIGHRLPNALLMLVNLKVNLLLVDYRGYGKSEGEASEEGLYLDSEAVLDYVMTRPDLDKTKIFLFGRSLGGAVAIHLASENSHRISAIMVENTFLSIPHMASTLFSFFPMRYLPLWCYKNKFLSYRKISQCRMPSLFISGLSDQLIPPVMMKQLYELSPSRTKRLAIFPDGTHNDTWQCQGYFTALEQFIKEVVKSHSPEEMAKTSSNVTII
inactive: [1] 0.043 | [2] -0.127 | [3] 0.153 | [4] -0.171 | [5] -0.246

AMDHD2 isoform 3 (UniProt Q9Y303)
Sequence of UniProt Q9Y303 (Q9Y303 whole entry, looked up): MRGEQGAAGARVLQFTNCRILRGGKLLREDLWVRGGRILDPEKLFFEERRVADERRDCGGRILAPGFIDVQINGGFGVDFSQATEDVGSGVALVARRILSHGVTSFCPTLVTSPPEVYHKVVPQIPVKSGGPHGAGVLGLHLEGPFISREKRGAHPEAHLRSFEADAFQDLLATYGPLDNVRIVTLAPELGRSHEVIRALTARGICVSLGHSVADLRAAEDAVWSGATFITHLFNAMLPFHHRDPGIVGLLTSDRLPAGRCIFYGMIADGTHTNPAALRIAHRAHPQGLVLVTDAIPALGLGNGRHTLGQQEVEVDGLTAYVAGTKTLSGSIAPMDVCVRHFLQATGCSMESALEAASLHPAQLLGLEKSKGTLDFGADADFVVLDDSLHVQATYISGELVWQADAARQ
inactive: [1] 0.049 | [2] 0.016 | [3] 0.031 | [4] 0.037 | [5] -0.043

ALDH5A1 isoform 2 (UniProt P51649)
inactive: [1] -0.029 | [2] -0.018 | [3] -0.017 | [4] 0.004 | [5] 0.075

ARGLU1 (UniProt Q9NWB6)
Sequence of UniProt Q9NWB6 (Q9NWB6 whole entry, looked up): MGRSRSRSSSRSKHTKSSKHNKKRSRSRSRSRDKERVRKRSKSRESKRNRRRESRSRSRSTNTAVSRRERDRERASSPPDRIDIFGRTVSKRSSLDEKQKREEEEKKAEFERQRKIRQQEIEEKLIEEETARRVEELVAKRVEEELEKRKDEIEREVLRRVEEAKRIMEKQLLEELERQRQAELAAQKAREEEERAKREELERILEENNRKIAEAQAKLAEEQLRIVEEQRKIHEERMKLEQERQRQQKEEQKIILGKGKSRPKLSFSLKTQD
inactive: [1] 0.049 | [2] 0.009 | [3] 0.036 | [4] -0.026 | [5] 0.074

ARL1 (UniProt P40616)
Sequence of UniProt P40616 (P40616 whole entry, looked up): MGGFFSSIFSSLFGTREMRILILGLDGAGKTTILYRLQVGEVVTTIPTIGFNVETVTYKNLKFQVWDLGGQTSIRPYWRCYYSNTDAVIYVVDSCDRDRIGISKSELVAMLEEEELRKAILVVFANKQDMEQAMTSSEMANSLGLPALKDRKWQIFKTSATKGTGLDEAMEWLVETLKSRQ
inactive: [1] 0.094 | [2] 0.023 | [3] 0.051 | [4] -0.026 | [5] 0.026

ACSL1 (UniProt P33121)
inactive: [1] -0.136 | [2] 0.004 | [3] 0.014 | [4] 0.063 | [5] 0.021

AGPAT1 (UniProt Q99943)
Sequence of UniProt Q99943 (Q99943 whole entry, looked up): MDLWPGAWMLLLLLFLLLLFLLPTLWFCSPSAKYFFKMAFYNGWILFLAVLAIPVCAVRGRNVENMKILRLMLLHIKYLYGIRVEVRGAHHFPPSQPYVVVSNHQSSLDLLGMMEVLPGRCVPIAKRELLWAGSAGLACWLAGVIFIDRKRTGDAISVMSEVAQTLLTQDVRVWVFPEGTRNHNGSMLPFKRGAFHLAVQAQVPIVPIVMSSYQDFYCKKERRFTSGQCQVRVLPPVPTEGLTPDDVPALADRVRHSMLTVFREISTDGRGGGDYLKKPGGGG
inactive: [1] -0.04 | [2] 0.024 | [3] 0.089 | [4] -0.038 | [5] -0.134

ALDH1B1 (UniProt P30837)
inactive: [1] 0.143 | [2] -0.021 | [3] 0.006 | [4] 0.049 | [5] 0.019

ACIN1 (UniProt E7EQT4)
inactive: [1] 0.04 | [2] 0.015 | [3] 0.037 | [4] 0.032 | [5] -0.118

ADD1 isoform 3 (UniProt P35611)
Sequence of UniProt P35611 (P35611 whole entry, looked up): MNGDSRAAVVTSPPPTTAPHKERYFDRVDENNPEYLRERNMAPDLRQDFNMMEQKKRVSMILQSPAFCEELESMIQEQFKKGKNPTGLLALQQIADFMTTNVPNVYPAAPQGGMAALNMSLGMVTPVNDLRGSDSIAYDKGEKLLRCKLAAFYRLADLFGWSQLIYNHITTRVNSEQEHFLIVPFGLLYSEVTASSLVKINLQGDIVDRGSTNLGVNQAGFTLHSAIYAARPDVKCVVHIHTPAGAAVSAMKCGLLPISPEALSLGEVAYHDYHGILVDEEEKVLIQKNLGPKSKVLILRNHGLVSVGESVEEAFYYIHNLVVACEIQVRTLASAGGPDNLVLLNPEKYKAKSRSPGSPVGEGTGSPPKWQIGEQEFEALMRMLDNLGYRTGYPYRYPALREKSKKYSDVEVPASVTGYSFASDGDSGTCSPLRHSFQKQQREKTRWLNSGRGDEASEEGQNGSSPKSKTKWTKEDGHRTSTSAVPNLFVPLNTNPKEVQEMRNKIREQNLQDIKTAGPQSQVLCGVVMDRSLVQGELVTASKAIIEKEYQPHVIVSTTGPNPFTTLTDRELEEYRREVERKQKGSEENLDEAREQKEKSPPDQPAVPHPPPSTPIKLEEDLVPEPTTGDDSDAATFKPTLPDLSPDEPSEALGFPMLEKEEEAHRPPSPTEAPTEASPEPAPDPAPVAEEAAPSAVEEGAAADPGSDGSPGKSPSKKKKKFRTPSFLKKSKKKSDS
inactive: [1] 0.03 | [2] 0.016 | [3] -0.01 | [4] -0.021 | [5] 0.015

ARL8A (UniProt Q96BM9)
inactive: [1] 0.038 | [2] -0.02 | [3] -0.157 | [4] 0.093 | [5] 0.1

AKR1C3 (UniProt P42330)
Sequence of UniProt P42330 (P42330 whole entry, looked up): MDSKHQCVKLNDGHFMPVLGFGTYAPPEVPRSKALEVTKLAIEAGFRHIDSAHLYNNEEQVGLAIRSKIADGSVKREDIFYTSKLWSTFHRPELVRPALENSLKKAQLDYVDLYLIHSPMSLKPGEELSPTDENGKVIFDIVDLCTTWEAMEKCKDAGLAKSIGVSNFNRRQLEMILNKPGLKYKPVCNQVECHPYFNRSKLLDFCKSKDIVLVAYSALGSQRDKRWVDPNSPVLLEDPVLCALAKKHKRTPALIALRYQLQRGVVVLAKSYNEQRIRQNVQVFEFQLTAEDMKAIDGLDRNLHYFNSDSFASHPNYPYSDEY
inactive: [1] 0.031 | [2] 0.05 | [3] 0.022 | [4] -0.04 | [5] 0.031

ALKBH4 (UniProt Q9NXW9)
inactive: [1] 0.011 | [2] 0.025 | [3] 0.032 | [4] 0.01 | [5] -0.017

ACTBL2 (UniProt Q562R1)
inactive: [1] 0.138 | [2] -0.194 | [3] -0.016 | [4] 0.106 | [5] 0.365

ABHD16A (UniProt O95870)
inactive: [1] -0.011 | [2] 0.008 | [3] 0.07 | [4] 0.059 | [5] 0.028

AKAP8 (UniProt O43823)
inactive: [1] -0.02 | [2] 0.073 | [3] -0.016 | [4] -0.009 | [5] -0.014

ASNS (UniProt P08243)
Sequence of UniProt P08243 (P08243 whole entry, looked up): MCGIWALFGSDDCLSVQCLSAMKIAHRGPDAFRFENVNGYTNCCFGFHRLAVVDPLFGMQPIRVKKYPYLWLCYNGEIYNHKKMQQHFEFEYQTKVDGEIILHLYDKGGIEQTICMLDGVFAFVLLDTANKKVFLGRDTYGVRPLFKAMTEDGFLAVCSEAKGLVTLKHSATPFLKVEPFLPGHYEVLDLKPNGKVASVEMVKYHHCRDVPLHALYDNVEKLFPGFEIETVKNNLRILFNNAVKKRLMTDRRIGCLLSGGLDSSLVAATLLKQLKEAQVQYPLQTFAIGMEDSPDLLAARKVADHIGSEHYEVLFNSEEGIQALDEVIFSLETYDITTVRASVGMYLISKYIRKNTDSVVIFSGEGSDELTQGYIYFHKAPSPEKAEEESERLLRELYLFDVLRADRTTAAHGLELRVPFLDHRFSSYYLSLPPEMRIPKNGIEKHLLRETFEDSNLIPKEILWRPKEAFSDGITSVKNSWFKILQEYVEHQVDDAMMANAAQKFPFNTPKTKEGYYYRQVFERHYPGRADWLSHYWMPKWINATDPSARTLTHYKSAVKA
inactive: [1] 0.006 | [2] 0.021 | [3] 0.027 | [4] 0.057 | [5] 0.033

ABHD17B (UniProt Q5VST6)
inactive: [1] 0.014 | [2] 0.044 | [3] -0.028 | [4] -0.044 | [5] -0.198

ABL1 isoform 2 (UniProt P00519)
inactive: [1] -0.042 | [2] -0.065 | [3] 0.067 | [4] -0.017 | [5] 0.102
